From PubChem BioAssay
Calls of active or inactive are those of the source. Unless noted, no rule for the calls is given here.

Experiments:
[1] = compound effects on lung adenocarcinoma cell viability – A549, calcein-AM fluorescence, 48 h, basal, profiling panel (AID 1162); settings: higher = more signal; also: test concentration not given here
[2] = compound effects on differentiated 3T3-L1 adipocyte viability – cell-based, 3T3-L1 adipocytes, calcein-AM fluorescence, 48 h, basal, profiling panel (AID 1163); settings: 3T3-L1 adipocytes viability, higher = more signal; also: test concentration not given here
[3] = compound effects on hepatocellular carcinoma cell viability – HepG2, calcein-AM fluorescence, 48 h, basal, profiling panel (AID 1164); settings: higher = more signal; also: test concentration not given here
[4] = compound effects on multiple myeloma cell viability – MM1S, calcein-AM fluorescence, 48 h, basal, profiling panel (AID 1165); settings: higher = more signal;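 also: viability of MM1S multiple myeloma cells under basal unstimulated conditions; test concentration not given here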
[5] = calcein-AM signal in unstimulated myeloma cells – cell-based, calcein-AM fluorescence, 48 h, PK04 Diversity Set, profiling panel (AID 1166); settings: RPMI8226 myeloma viability, higher = more signal;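 also: cells grown under basal conditions without added stimulus; test concentration not given here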
[6] = JC-1 mitochondrial signal, unstimulated HepG2 cells – cell-based, JC-1 fluorescence, 24 h, 100 nL compound, profiling panel (AID 1167); settings: HepG2 mitochondrial potential, higher = more signal; also: test concentration not given here
[7] = JC-1 mitochondrial signal, unstimulated adipocytes – cell-based, JC-1 fluorescence, 3T3-L1 adipocytes, 24 h, 100 nL compound, profiling panel (AID 1168); settings: JC-1 mitochondrial fluorescence, higher = more signal, called active from +8 up or from −8 down; also: test concentration not given here
[8] = JC-1 mitochondrial signal, unstimulated myeloma cells – cell-based, JC-1 fluorescence, RPMI8226, 24 h, 100 nL compound, profiling panel (AID 1169); settings: JC-1 mitochondrial potential fluorescence, higher = more signal; also: test concentration not given here
[9] = JC-1 mitochondrial signal, unstimulated MM1S myeloma – cell-based, JC-1 fluorescence, 24 h, 100 nL compound, profiling panel (AID 1170); settings: MM1S mitochondrial potential, higher = more signal; also: test concentration not given here
[10] = resazurin metabolic signal in A549 cells – cell-based, resazurin fluorescence, 24 h, PK04 Diversity Set, profiling panel (AID 1171); settings: A549 viability, higher = more signal, called active from +8 up or from −8 down; also: test concentration not given here
[11] = resazurin metabolic signal in HepG2 cells – cell-based, resazurin fluorescence, 24 h, PK04 Diversity Set, profiling panel (AID 1172); settings: HepG2 viability, higher = more signal; also: test concentration not given here
[12] = budding yeast growth changes without added modifier – OD600, strain BY4716, 24 h, basal condition, primary screen (AID 1173); settings: S. cerevisiae BY4716 growth, OD600, 24 h; higher = more signal, called active from +8 up or from −8 down
[13] = viability profiling in MM1S myeloma cells – cell-based, resazurin fluorescence, basal, 24 h, PK04 Diversity Set, profiling panel (AID 1174); settings: higher = more signal, called active from +8 up or from −8 down; also: test concentration not given here
[14] = target: Dihydroorotate dehydrogenase (quinone), mitochondrial (Plasmodium falciparum (isolate 3D7)) (UniProt Q08210); assay: inhibition of P. falciparum DHODH – biochemical, C-terminal His tag, absorbance 600 nm, primary screen (AID 1175); settings: PfDHODH enzyme, DCIP absorbance 600 nm; higher = more signal, called active from +8 up or from −8 down;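 also: recombinant parasite enzyme with a five histidine tag at its C terminus; test concentration not given here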
Dihydroorotate dehydrogenase (quinone), mitochondrial (Plasmodium falciparum (isolate 3D7)), sequence (Q08210 whole entry, looked up): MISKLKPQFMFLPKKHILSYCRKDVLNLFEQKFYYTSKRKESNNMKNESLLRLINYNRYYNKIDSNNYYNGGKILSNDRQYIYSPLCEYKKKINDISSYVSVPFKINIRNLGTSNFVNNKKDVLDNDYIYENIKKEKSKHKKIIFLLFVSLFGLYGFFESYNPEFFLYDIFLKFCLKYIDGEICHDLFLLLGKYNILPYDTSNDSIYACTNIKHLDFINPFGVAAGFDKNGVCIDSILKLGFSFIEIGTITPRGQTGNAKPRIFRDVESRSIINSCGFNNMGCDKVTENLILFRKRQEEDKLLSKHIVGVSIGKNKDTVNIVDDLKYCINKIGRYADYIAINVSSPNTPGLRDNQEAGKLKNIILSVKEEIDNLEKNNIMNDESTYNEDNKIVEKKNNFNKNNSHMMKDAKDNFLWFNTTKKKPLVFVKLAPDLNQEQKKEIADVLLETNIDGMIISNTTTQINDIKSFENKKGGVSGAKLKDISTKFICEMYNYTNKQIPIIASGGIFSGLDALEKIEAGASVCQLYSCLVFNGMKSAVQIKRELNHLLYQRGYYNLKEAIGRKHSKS

[15] = inhibition of PAO1 biofilm formation – strain PAO1, LB-PBS medium, absorbance 600 nm, primary screen (AID 1176); also: test concentration not given here; settings: P. aeruginosa PAO1 growth/biofilm, A600, 12 h; higher = more signal
[16] = growth modulation of vineyard yeast isolate – strain RM11-1a, OD600, basal, 24 h, primary screen (AID 1177);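 also: cultures grown under basal conditions with no added stressor; test concentration not given here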; settings: S. cerevisiae RM11-1a growth, OD600, 24 h; higher = more signal, called active from +8 up or from −8 down
[17] = growth of efflux-deficient E. coli DRC39 – strain DRC39, OD650, 24 h, E. coli filamentation inducers, primary screen (AID 1178);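 also: growth measured as culture turbidity by optical density at 650 nm; test concentration not given here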; settings: E. coli DRC39 acrAB, higher = more signal, called active from +8 up or from −8 down
[18] = growth of efflux-deficient E. coli DRC39 – strain DRC39, OD650, 48 h, E. coli filamentation inducers, primary screen (AID 1179);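 also: screen aims at cell division blockers that make cells filament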; settings: E. coli DRC39 delta-acrAB growth, higher = more signal, called active from +8 up or from −8 down
[19] = viability profiling in RPMI8226 myeloma cells – cell-based, resazurin fluorescence, basal, 24 h, PK04 Diversity Set, profiling panel (AID 1180); settings: higher = more signal;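 also: RPMI8826 multiple myeloma cell line at 5000 cells per well; test concentration not given here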
[20] = target: E3 ubiquitin-protein ligase XIAP (Homo sapiens) (UniProt P98170); assay: small molecules binding XIAP protein – biophysical, small-molecule microarray, fluorescence 635 nm, primary screen (AID 1181); settings: higher = more signal;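 also: score merges 667 nm emission and signal to noise over triplicate slides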
E3 ubiquitin-protein ligase XIAP (Homo sapiens), sequence (P98170 whole entry, looked up): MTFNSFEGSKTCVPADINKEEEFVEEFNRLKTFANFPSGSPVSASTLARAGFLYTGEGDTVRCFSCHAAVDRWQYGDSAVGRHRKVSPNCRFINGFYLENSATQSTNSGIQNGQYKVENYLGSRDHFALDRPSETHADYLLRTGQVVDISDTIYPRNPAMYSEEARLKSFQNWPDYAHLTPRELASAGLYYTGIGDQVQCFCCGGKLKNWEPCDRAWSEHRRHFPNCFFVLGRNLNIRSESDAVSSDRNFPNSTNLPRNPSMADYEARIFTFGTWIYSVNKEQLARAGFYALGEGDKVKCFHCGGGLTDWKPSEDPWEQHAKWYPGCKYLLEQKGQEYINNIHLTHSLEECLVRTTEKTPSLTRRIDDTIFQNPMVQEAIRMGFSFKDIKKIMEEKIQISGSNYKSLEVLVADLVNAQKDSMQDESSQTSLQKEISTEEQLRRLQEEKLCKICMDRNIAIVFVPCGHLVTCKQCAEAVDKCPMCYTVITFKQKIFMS

SMILES	z-score [1]	z-score [2]	z-score [3]	z-score [4]	z-score [5]	z-score [6]	z-score [7]	z-score [8]	z-score [9]	z-score [10]	z-score [11]	z-score [12]	z-score [13]	composite z-score [14]	z-score [15]	z-score [16]	z-score [17]	z-score [18]	z-score [19]	composite z-score [20]
C[N+](C)(C)CCCCCCNC(=O)[C@@H]1C[C@@H]2C(=O)N[C@@H](Cc3ccccc3)C(=O)N2[C@@H]1c1ccc(O)cc1	-0.428	-0.482	0.223	0.337	-0.0064	-1.12	-0.055 (inactive)	-0.862	-0.401	0.47 (inactive)	1.17	-0.471 (inactive)	0.224 (inactive)	-0.77 (inactive)	0.615 (inactive)	-0.0653 (inactive)	0.457 (inactive)	0.492 (inactive)	0.25	-0.0882
[N-]=[N+]=NCc1ccccc1C[C@]1(C(=O)NCc2ccccc2)N=C(c2ccc(OCCCO)cc2)O[C@H]1c1ccccc1CN=[N+]=[N-]	-1.42	2.15	-0.955	-1.23	-1.69	0.247	-0.158 (inactive)	-0.899	-0.214	-1.09 (inactive)	-0.907	0.831 (inactive)	-0.153 (inactive)	0.238 (inactive)	1.32 (inactive)	0.832 (inactive)	3.04 (inactive)	1.01 (inactive)	-0.28	-0.0559
CN1C(=O)C2C(C1=O)C1C=C(c3ccc(CO)cc3)C2C(c2cccs2)N1C (stereo not given)	-0.0148	0.338	0.186	-0.88	-0.996	0.398	-0.42 (inactive)	-0.492	0.172	-0.173 (inactive)	-0.584	-1.59 (inactive)	-0.446 (inactive)	-1.46 (inactive)	-2.71 (inactive)	-0.0654 (inactive)	0.596 (inactive)	0.346 (inactive)	0.343	-0.444
O=C1C2C=CC(C(O)c3cccc(O)c3)N(Nc3ccccc3F)C2C(=O)N1c1ccccc1 (stereo not given)	-0.769	0.906	-1.28	-1.95	-1.9	-1.66	-1.85 (inactive)	0.742	-1.64	0.249 (inactive)	0.244	-14.7 (active)	-0.343 (inactive)	-2.46 (inactive)	1.22 (inactive)	-7.32 (inactive)	0.684 (inactive)	0.573 (inactive)	0.133	0.0345
COCCOC(=O)N1C(=O)[C@@]2(c3cc(C#CC4=CCCCC4)ccc31)[C@H](C(=O)N1CCc3cc(OC)c(OC)cc3C1)[C@H]1C(=O)O[C@H](c3ccccc3)[C@H](c3ccccc3)N1[C@@H]2c1ccc(O)cc1	0.59	0.479	0.334	-1.16	-0.583	-0.427	0.508 (inactive)	-0.388	0.403	0.481 (inactive)	-0.03	0.935 (inactive)	-0.0713 (inactive)	0.0434 (inactive)	0.802 (inactive)	2.23 (inactive)	-0.724 (inactive)	-0.169 (inactive)	0.485	0.072
CCCC[C@@H]1C[C@H]1[C@@H](NC(=O)c1ccc(C(F)(F)F)cc1)c1ccc(C(=O)OC)cc1	-0.844	-0.55	-1.33	-1.97	-1.73	-0.84	0.282 (inactive)	-0.167	-1.72	0.312 (inactive)	1.51	0.146 (inactive)	0.444 (inactive)	-0.0667 (inactive)	1.02 (inactive)	1.02 (inactive)	0.909 (inactive)	0.787 (inactive)	0.971	0.209
COc1ccc(CCNC(=O)[C@@]2(Sc3ccc(C)cc3)CC(=O)N(Cc3cc(C(F)(F)F)cc(C(F)(F)F)c3)[C@@H]2c2ccc(CO)cc2)cc1	-0.147	0.7	-0.29	-0.305	-0.24	0.016	-0.563 (inactive)	1.15	-0.145	0.423 (inactive)	-0.392	-1.01 (inactive)	-0.378 (inactive)	-0.61 (inactive)	0.112 (inactive)	-0.83 (inactive)	0.0664 (inactive)	-0.331 (inactive)	-0.395	0.536
COC(=O)C1(CC(C)C)C=C2C(=C(C(C)C)C(=O)C2C)CN1 (stereo not given)	-1.49	-0.404	-1.43	0.0112	-1.31	-1.31	-1.46 (inactive)	0.105	-0.919	-0.697 (inactive)	-0.947	1.46 (inactive)	-1.56 (inactive)	-1.18 (inactive)	0.399 (inactive)	0.271 (inactive)	-0.592 (inactive)	-0.113 (inactive)	-1.97	0.732
CCOC(=O)C1=CC[C@@H](c2ccccc2Cl)N(S(=O)(=O)c2ccc(C)cc2)[C@H]1c1cccc(OC)c1	-0.698	-1.56	-0.467	-0.744	0.688	0.405	-1.39 (inactive)	0.702	-0.539	0.219 (inactive)	-0.18	1.46 (inactive)	-0.703 (inactive)	0.0463 (inactive)	0.34 (inactive)	0.822 (inactive)	-0.484 (inactive)	-0.679 (inactive)	-1.53	-0.114
